Assay results as given in PubChem BioAssay (NCATS).
Values joined by “and” are separate entries in the source; they are usually repeats but may differ in a detail not shown here. Identical values can stand only once. Inconclusive results are not listed. Some compounds were tested as several samples or in several runs, with calls that do not always agree. Active and inactive are the calls of the source. Calls follow the shape of the dose curve; as a rule, active = well fitted curve in the direction sought with a large enough effect; inconclusive = small, poorly fitted or top-dose-only effect, or another doubt; inactive = no such curve, though single readings can be large; an effect the other way counts as inactive or inconclusive.

Legend:
MKL-1 = assay: qHTS assay to identify novel small-molecules to repurpose for Merkel cell carcinoma treatment (AID 1296009); conditions: MCC and control cell lines, CellTiter-Glo viability, 72 h; series mostly up to 46 µM; also: nearly all actives have a fitted effect of over 60% in size; also: potency is read from the fitted curve at half-maximal effect
Procedure, shortened: (§1)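 Cell viability, measured as CellTiter-Glo luminescence, was normalized between DMSO and no-cell wells. The cells had been exposed to 8- or 11-point compound dilutions for 72 hr at 37 degree celsius.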

MKL-2 = assay: as above; conditions: MCC and control cell lines, CellTiter-Glo viability, 72 h; series mostly up to 46 µM
Procedure, shortened: as §1

NIH3T3 = assay: as above; conditions: MCC and control cell lines, CellTiter-Glo viability, 72 h; at 44.8 µM (top of the series) unless noted
Procedure, shortened: as §1

UISO = assay: as above; conditions: MCC and control cell lines, CellTiter-Glo viability, 72 h; series mostly up to 46 µM
Procedure, shortened: as §1

WaGa = assay: as above; conditions: MCC and control cell lines, CellTiter-Glo viability, 72 h; series mostly up to 46 µM
Procedure, shortened: as §1

C33A = assay: Primary qHTS to identify gynecologic anti-cancer compounds using libraries of approved drugs and bioactive compounds (AID 1345084); conditions: Gynecologic cancer cell panel viability, ATPlite luminescence, 48 h; series mostly up to 57.5 µM; also: nearly all actives have a fitted effect of over 55% in size
Procedure, shortened: (§2)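 Five-point cytotoxicity, 48 h drug exposure at 37 C, 5% CO2, on cells seeded 16 h beforehand. ATP content read by ATPlite luminescence.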

CAOV3 = assay: as above; conditions: Gynecologic cancer cell panel viability, ATPlite luminescence, 48 h; series mostly up to 57.5 µM
Procedure, shortened: as §2

CASKI = assay: as above; conditions: Gynecologic cancer cell panel viability, ATPlite luminescence, 48 h; series mostly up to 57.5 µM
Procedure, shortened: as §2

Es-2 = assay: as above; conditions: Gynecologic cancer cell panel viability, ATPlite luminescence, 48 h; series mostly up to 57.5 µM
Procedure, shortened: as §2

HeLa = assay: as above; conditions: Gynecologic cancer cell panel viability, ATPlite luminescence, 48 h; series mostly up to 57.5 µM
Procedure, shortened: as §2

Hek293T = assay: as above; conditions: Gynecologic cancer cell panel viability, ATPlite luminescence, 48 h, control line for the selectivity index; series mostly up to 57.5 µM
Procedure, shortened: as §2

JEG-3 = assay: as above; conditions: Gynecologic cancer cell panel viability, ATPlite luminescence, 48 h; series mostly up to 57.5 µM
Procedure, shortened: as §2

OV90 = assay: as above; conditions: Gynecologic cancer cell panel viability, ATPlite luminescence, 48 h; series mostly up to 57.5 µM
Procedure, shortened: as §2

PA-1 = assay: as above; conditions: Gynecologic cancer cell panel viability, ATPlite luminescence, 48 h; series mostly up to 57.5 µM
Procedure, shortened: as §2

SKOV3 = assay: as above; conditions: Gynecologic cancer cell panel viability, ATPlite luminescence, 48 h; series mostly up to 57.5 µM
Procedure, shortened: as §2

Tov-21-G = assay: as above; conditions: Gynecologic cancer cell panel viability, ATPlite luminescence, 48 h; series mostly up to 57.5 µM
Procedure, shortened: as §2

Tov112D = assay: as above; conditions: Gynecologic cancer cell panel viability, ATPlite luminescence, 48 h; series mostly up to 57.5 µM
Procedure, shortened: as §2

[1] = Drug repurposing screens with cells derived from glioblastoma tumor samples (AID 1345199); conditions: GBM patient neurospheres viability, ATP luminescence, 48 h; also: nearly all actives have a fitted effect of over 40% in size; also: potency is read from the fitted curve at half-maximal effect
Procedure, shortened: (§3)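 Primary testing used CD133+ neurospheres from four GBM patients, seven concentrations, 48 h exposure and ATP-based viability; confirmation added three slower-growing patient lines.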

astro = assay: as above; conditions: viability, ATP luminescence, 48 h; series mostly up to 45.9 µM
Procedure, shortened: as §3

[2] = at 20 µM (top of the series), tumour line C
[3] = at 21.2 µM (top of the series), tumour line B
[4] = at 21.2 µM (top of the series), tumour line D
[5] = at 46.1 µM (top of the series), tumour line C
[6] = at 45.9 µM (top of the series), tumour line B
[7] = at 45.9 µM (top of the series), tumour line D
[8] = at 46 µM (top of the series), tumour line A
% is scaled to controls: 0 for no effect and ±100 for the full control effect.

Cc1cc2cc3c(C)cc(=O)oc3c(C)c2o1
inactive and 4.69 µM (active): Potency (WaGa)
inactive: Potency (MKL-1) | Potency (MKL-2) | outcome (NIH3T3) | Potency (UISO) | Potency (C33A) | Potency (CAOV3) | Potency (CASKI) | Potency (Es-2) | Potency (HeLa) | Potency (Hek293T) | Potency (JEG-3) | Potency (OV90) | Potency (PA-1) | Potency (SKOV3) | Potency (Tov-21-G) | Potency (Tov112D) | activity, negative = cell killing [1, 2] -6.21% | activity, negative = cell killing [1, 3] -13.8% | activity, negative = cell killing [1, 4] -30.4% | Potency (astro)

Cc1cc(Cl)ccc1OCCCC(=O)NO
active: Potency (MKL-1) 14.8 µM

O=c1c(O)c(-c2cc(O)c(O)c(O)c2)oc2cc(O)cc(O)c12
inactive: Potency (MKL-1) | Potency (MKL-2) | Potency (UISO) | Potency (WaGa)

Cc1c(C(=O)NN2CCCCC2)nn(-c2ccc(Cl)cc2Cl)c1-c1ccc(Cl)cc1
active: Potency ([1]; tumour line A) 5.01 µM | Potency (astro) 35.5 µM
inactive: Potency (MKL-1) | Potency (MKL-2) | outcome (NIH3T3) | Potency (WaGa) | Potency (C33A) | Potency (CAOV3) | Potency (CASKI) | Potency (Es-2) | Potency (HeLa) | Potency (JEG-3) | Potency (OV90) | Potency (PA-1) | Potency (SKOV3) | Potency (Tov-21-G) | Potency (Tov112D) | activity, negative = cell killing [1, 5] -11.3%

C[C@@H](c1ncncc1F)[C@](O)(Cn1cncn1)c1ccc(F)cc1F
inactive: Potency (MKL-1) | Potency (MKL-2) | Potency (UISO) | Potency (WaGa)

C[C@@H](N)C1CCC(C(=O)Nc2ccncc2)CC1 (stereo not given in full)
inactive: Potency (MKL-1) | Potency (MKL-2) | Potency (UISO) | Potency (WaGa)

CC1(C)NC(=O)N(c2ccc([N+](=O)[O-])c(C(F)(F)F)c2)C1=O
inactive: Potency (MKL-1) | Potency (MKL-2) | Potency (UISO) | Potency (WaGa) | Potency (C33A) | Potency (CAOV3) | Potency (CASKI) | Potency (Es-2) | Potency (HeLa) | Potency (Hek293T) | Potency (JEG-3) | Potency (OV90) | Potency (PA-1) | Potency (SKOV3) | Potency (Tov-21-G) | Potency (Tov112D)

O=C(CCc1ccc(O)cc1)c1c(O)cc(O)cc1O
active: Potency (MKL-1) 9.35 µM | Potency (MKL-2) 4.69 µM | Potency (WaGa) 5.9 µM
inactive: outcome (NIH3T3)

COc1ccc(C2(C#N)CCC(C(=O)O)CC2)cc1OC1CCCC1 (stereo not given)
inactive: Potency (MKL-1) | Potency (MKL-2) | Potency (UISO) | Potency (WaGa) | Potency (C33A) | Potency (CAOV3) | Potency (CASKI) | Potency (Es-2) | Potency (HeLa) | Potency (Hek293T) | Potency (JEG-3) | Potency (OV90) | Potency (PA-1) | Potency (SKOV3) | Potency (Tov-21-G) | Potency (Tov112D) | activity, negative = cell killing [1, 6] -12.3% | activity, negative = cell killing [1, 7] -10.6% | activity, negative = cell killing [1, 5] -18.3% | Potency (astro)

CC1(C)C(=O)N(CCN2CCC(C(=O)c3ccc(F)cc3)CC2)c2ccccc21
inactive: Potency (MKL-1) | Potency (MKL-2) | Potency (UISO) | Potency (WaGa)

C[C@H](Cn1cnc2c(N)ncnc21)OCP(=O)(O)O
inactive: Potency (MKL-1) | Potency (MKL-2) | outcome (NIH3T3) | Potency (UISO) | Potency (WaGa) | activity, negative = cell killing [1, 6] -17.6% | activity, negative = cell killing [1, 7] -7.53% | activity, negative = cell killing [1, 8] -24.5% | activity, negative = cell killing [1, 5] -20.5% | Potency (astro)

Cc1cccc(-c2[nH]ncc2-c2ccc3ncccc3n2)n1
inactive: Potency (MKL-1) | Potency (MKL-2) | Potency (UISO)

COC(=O)C1=C(C)NC(C)=C(C(=O)OC(C)C)C1c1cccc2nonc12 (stereo not given)
inactive: Potency (MKL-1) | Potency (MKL-2) | Potency (UISO) | Potency (WaGa) | Potency (C33A) | Potency (CAOV3) | Potency (CASKI) | Potency (Es-2) | Potency (HeLa) | Potency (Hek293T) | Potency (JEG-3) | Potency (OV90) | Potency (PA-1) | Potency (SKOV3) | Potency (Tov-21-G) | Potency (Tov112D) | activity, negative = cell killing [1, 2] -16.7% | activity, negative = cell killing [1, 3] -11.5% | activity, negative = cell killing [1, 4] -1.17% | Potency (astro)

O=c1cc(N2CCOCC2)oc2c(-c3ccccc3)cccc12
inactive: Potency (MKL-1) | Potency (MKL-2) | Potency (UISO) | Potency (WaGa)

NC(=O)Cc1cccc(C(=O)c2ccccc2)c1N
inactive: Potency (MKL-1) | Potency (MKL-2) | Potency (UISO) | Potency (WaGa) | Potency (C33A) | Potency (CAOV3) | Potency (CASKI) | Potency (Es-2) | Potency (HeLa) | Potency (Hek293T) | Potency (JEG-3) | Potency (OV90) | Potency (PA-1) | Potency (SKOV3) | Potency (Tov-21-G) | Potency (Tov112D) | activity, negative = cell killing [1, 6] -10.2% | activity, negative = cell killing [1, 7] -28% | activity, negative = cell killing [1, 5] -24.8% | Potency (astro)

Cc1cccc(C#Cc2ccccc2)n1
inactive: Potency (MKL-1) | Potency (MKL-2) | Potency (UISO) | Potency (WaGa)

O=C1c2c(O)cc(O)cc2OC(c2ccc(O)c(O)c2)C1O (stereo not given)
inactive: Potency (MKL-1) | Potency (MKL-2) | Potency (UISO) | Potency (WaGa)

C[Se]CCC(N)C(=O)O (stereo not given)
inactive: Potency (MKL-1) | Potency (MKL-2) | outcome (NIH3T3) inactive [at 92 µM] | Potency (UISO) | Potency (WaGa) | activity, negative = cell killing [1, 6] -7.06% | activity, negative = cell killing [1, 7] 3.7% | activity, negative = cell killing [1, 8] -13.2% | activity, negative = cell killing [1, 5] 5.25% | Potency (astro)

CCCCCCCCCCCCCCCCCCCCCCO
inactive: Potency (MKL-1) | Potency (MKL-2) | outcome (NIH3T3) | Potency (UISO) | Potency (WaGa) | activity, negative = cell killing [1, 6] -4.68% | activity, negative = cell killing [1, 7] 1.13% | activity, negative = cell killing [1, 8] -31.4% | activity, negative = cell killing [1, 5] 4.25% | Potency (astro)

CNC[C@@H](O)[C@@H](O)[C@H](O)[C@H](O)CO
inactive: Potency (MKL-1) | Potency (MKL-2) | outcome (NIH3T3) | Potency (UISO) | Potency (WaGa) | activity, negative = cell killing [1, 6] 0.477% | activity, negative = cell killing [1, 7] -17.4% | activity, negative = cell killing [1, 5] -4.13% | Potency (astro)

O=c1c(O)c(-c2ccc(O)cc2O)oc2cc(O)cc(O)c12
inactive: Potency (MKL-1) | Potency (MKL-2) | Potency (UISO) | Potency (WaGa)

COC(=O)N[C@H](C(=O)N[C@@H](Cc1ccccc1)[C@@H](O)CN(Cc1ccc(-c2ccccn2)cc1)NC(=O)[C@@H](NC(=O)OC)C(C)(C)C)C(C)(C)C
active: Potency ([1]; tumour line A) 11.2 µM
inactive: Potency (MKL-1) | Potency (MKL-2) | Potency (UISO) | Potency (WaGa) | Potency (C33A) | Potency (CAOV3) | Potency (CASKI) | Potency (Es-2) | Potency (HeLa) | Potency (Hek293T) | Potency (JEG-3) | Potency (OV90) | Potency (PA-1) | Potency (SKOV3) | Potency (Tov-21-G) | Potency (Tov112D) | activity, negative = cell killing [1, 6] -0.919% | activity, negative = cell killing [1, 7] -29.7% | activity, negative = cell killing [1, 5] 8.04% | Potency (astro)
